Out of some 5,500 compounds screened, about 2,000 (36%) were called active. Inconclusive results (about 18%) are left out. No stated cut-off is given here; in the data, active means normalized growth mostly below about 0.91 (no sharp cut-off); inconclusive means no clear call, values can overlap the other calls; inactive means mostly above about 0.92. The list shows a part of the results.
Assay: chemical genetic growth profiling, strain panel (AID 1159580);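 further: tested at 20 µM; growth read once vehicle control cultures reached saturation at 30 °C; 1 = growth at the plate median or of vehicle wells; lower values mean less growth of the strain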
Conditions: growth OD

Measured: normalized growth

Cn1nnnc1SCC1=C(C(=O)O)N2C(=O)C(NC(=O)C(OC=O)c3ccccc3)C2SC1 (stereo unspecified)
inactive: S. cerevisiae deletion strains, locus YJR075W, strain HOC1, hits give low values 1.01 | S. cerevisiae deletion strains, locus YKL009W, strain mrt4, hits give low values 1.02 | S. cerevisiae deletion strains, locus YKL068W, hits give low values 1.01 | S. cerevisiae deletion strains, locus YKL085W, strain MDH1 (second series), hits give low values 1 | S. cerevisiae deletion strains, locus YKL085W, strain MDH1, hits give low values 1 | S. cerevisiae deletion strains, locus YKL160W, strain elf1, hits give low values 1.01 | S. cerevisiae deletion strains, locus YKL190W, strain CNB1, hits give low values 1 | S. cerevisiae deletion strains, locus YKR001C, strain vps1, hits give low values 1.02 | S. cerevisiae deletion strains, locus YKR026C, strain gcn3, hits give low values 0.989 | S. cerevisiae deletion strains, locus YKR091W, strain srl3, hits give low values 0.995 | S. cerevisiae deletion strains, locus YLL001W, strain dnm1, hits give low values 1 | S. cerevisiae deletion strains, locus YLL026W, hits give low values 0.997 | S. cerevisiae deletion strains, locus YLL041C, strain sdh2, hits give low values 1 | S. cerevisiae deletion strains, locus YLR027C, strain aat2, hits give low values 0.992 | S. cerevisiae deletion strains, locus YLR039C, strain RIC1, hits give low values 1 | S. cerevisiae deletion strains, locus YLR058C, strain SHM2, hits give low values 1 | S. cerevisiae deletion strains, locus YLR102C, strain apc9, hits give low values 1.02 | S. cerevisiae deletion strains, locus YLR113W, strain HOG1, hits give low values 0.941 | S. cerevisiae deletion strains, locus YLR221C, strain rsa3, hits give low values 0.987 | S. cerevisiae deletion strains, locus YLR258W, strain gsy2, hits give low values 0.998 | S. cerevisiae deletion strains, locus YLR262C, strain YPT6 (second series), hits give low values 1.02 | S. cerevisiae deletion strains, locus YLR262C, strain YPT6, hits give low values 1.04 | S. cerevisiae deletion strains, locus YLR268W, strain sec22, hits give low values 1.01 | S. cerevisiae deletion strains, locus YLR320W, strain mms22, hits give low values 0.993 | S. cerevisiae deletion strains, locus YLR330W, strain CHS5, hits give low values 1 | S. cerevisiae deletion strains, locus YLR342W, strain FKS1 (second series), hits give low values 0.999 | S. cerevisiae deletion strains, locus YLR342W, strain FKS1, hits give low values 0.992 | S. cerevisiae deletion strains, locus YLR357W, strain rsc2, hits give low values 0.94 | S. cerevisiae deletion strains, locus YLR370C, strain arc18, hits give low values 0.989 | S. cerevisiae deletion strains, locus YLR371W, strain rom2, hits give low values 1.02 | S. cerevisiae deletion strains, locus YLR384C, strain iki3, hits give low values 0.991 | S. cerevisiae deletion strains, locus YLR418C, strain cdc73, hits give low values 1.04 | S. cerevisiae deletion strains, locus YML016C, strain PPZ1, hits give low values 1.01 | S. cerevisiae deletion strains, locus YML032C, strain rad52, hits give low values 1.04 | S. cerevisiae deletion strains, locus YML120C, strain ndi1, hits give low values 1.02 | S. cerevisiae deletion strains, locus YML124C, strain tub3, hits give low values 1.02 | S. cerevisiae deletion strains, locus YMR058W, strain fet3, hits give low values 0.998 | S. cerevisiae deletion strains, locus YMR078C, strain ctf18, hits give low values 1.02 | S. cerevisiae deletion strains, locus YMR125W, strain sto1, hits give low values 0.989 | S. cerevisiae deletion strains, locus YMR129W, hits give low values 1 | S. cerevisiae deletion strains, locus YMR205C, strain PFK2, hits give low values 1.02 | S. cerevisiae deletion strains, locus YMR223W, strain ubp8, hits give low values 1.02 | S. cerevisiae deletion strains, locus YMR231W, strain pep5, hits give low values 0.998 | S. cerevisiae deletion strains, locus YMR263W, strain SAP30, hits give low values 0.999 | S. cerevisiae deletion strains, locus YMR307W, strain GAS1, hits give low values 1.07 | S. cerevisiae deletion strains, locus YNL067W, strain RPL9B, hits give low values 1 | S. cerevisiae deletion strains, locus YNL071W, strain lat1, hits give low values 1 | S. cerevisiae deletion strains, locus YNL128W, strain TEP1, hits give low values 1.02 | S. cerevisiae deletion strains, locus YNL153C, strain GIM3, hits give low values 0.997 | S. cerevisiae deletion strains, locus YNL183C, strain NPR1, hits give low values 0.934 | S. cerevisiae deletion strains, locus YNL209W, strain ssb2, hits give low values 1 | S. cerevisiae deletion strains, locus YNL233W, strain BNI4, hits give low values 0.993 | S. cerevisiae deletion strains, locus YNL248C, strain rpa49, hits give low values 0.986 | S. cerevisiae deletion strains, locus YNL250W, strain rad50, hits give low values 1.02 | S. cerevisiae deletion strains, locus YNL271C, strain bni1, hits give low values 1.04 | S. cerevisiae deletion strains, locus YNL298W, strain CLA4, hits give low values 1.05 | S. cerevisiae deletion strains, locus YNL307C, strain MCK1, hits give low values 1.03 | S. cerevisiae deletion strains, locus YNL322C, strain KRE1 (second series), hits give low values 1 | S. cerevisiae deletion strains, locus YNR049C, strain mso1, hits give low values 0.988 | S. cerevisiae deletion strains, locus YNR052C, strain pop2, hits give low values 1.03 | S. cerevisiae deletion strains, locus YOL006C, strain TOP1, hits give low values 1.02 | S. cerevisiae deletion strains, locus YOL012C, strain htz1 0.769 | S. cerevisiae deletion strains, locus YOL147C, strain pex11, hits give low values 1.02 | S. cerevisiae deletion strains, locus YOR001W, strain rrp6, hits give low values 0.973 | S. cerevisiae deletion strains, locus YOR061W, strain CKA2, hits give low values 1.01 | S. cerevisiae deletion strains, locus YOR069W, strain VPS5, hits give low values 0.993 | S. cerevisiae deletion strains, locus YOR070C, strain gyp1, hits give low values 0.985 | S. cerevisiae deletion strains, locus YOR080W, strain dia2, hits give low values 1 | S. cerevisiae deletion strains, locus YOR083W, strain WHI5, hits give low values 1.01 | S. cerevisiae deletion strains, locus YOR106W, strain vam3, hits give low values 1.02 | S. cerevisiae deletion strains, locus YOR136W, strain idh2, hits give low values 1.03 | S. cerevisiae deletion strains, locus YOR144C, strain elg1, hits give low values 1.01 | S. cerevisiae deletion strains, locus YOR184W, strain ser1, hits give low values 1.02 | S. cerevisiae deletion strains, locus YOR231W, strain MKK1, hits give low values 0.983 | S. cerevisiae deletion strains, locus YOR265W, strain rbl2, hits give low values 1.01 | S. cerevisiae deletion strains, locus YOR270C, strain vph1, hits give low values 1.01 | S. cerevisiae deletion strains, locus YOR290C, strain snf2, hits give low values 1.01 | S. cerevisiae deletion strains, locus YOR316C, strain cot1, hits give low values 1.02 | S. cerevisiae deletion strains, locus YPL051W, strain arl3, hits give low values 0.983 | S. cerevisiae deletion strains, locus YPL055C, strain LGE1, hits give low values 1.02 | S. cerevisiae deletion strains, locus YPL078C, strain atp4, hits give low values 1.01 | S. cerevisiae deletion strains, locus YPL106C, strain sse1, hits give low values 1.01 | S. cerevisiae deletion strains, locus YPL240C, strain hsp82, hits give low values 0.995 | S. cerevisiae deletion strains, locus YPL241C, strain CIN2, hits give low values 1 | S. cerevisiae deletion strains, locus YPL256C, strain CLN2, hits give low values 0.999 | S. cerevisiae deletion strains, locus YPR119W, strain clb2, hits give low values 1.02 | S. cerevisiae deletion strains, locus YPR141C, strain kar3, hits give low values 1.01 | S. cerevisiae deletion strains, locus YPR163C, strain tif3, hits give low values 1.04 | S. cerevisiae deletion strains, locus YPR167C, strain met16, hits give low values 1.02 | S. cerevisiae deletion strains, strain wtn01, hits give low values 1.01 | S. cerevisiae strains, strain wild type, hits give low values 1

Source: PubChem BioAssay AID1159580 (chemical genetic matrix, 2015)
